DT40 TDP1 no CPT: qHTS for Inhibitors of human tyrosyl-DNA phosphodiesterase 1 (TDP1): qHTS in cells in absence of CPT | Potency, µM (top dose mostly 46.2 µM), hits mostly inhibitors | DT40 Tdp1-/- hTDP1 cells, no CPT, ATP luminescence, 48 h | AID 686978, 2013 | 420,000 compounds, 15% hits; further: nearly all actives have a fitted effect of over 55% in size
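Cells were dispensed at 400 per well, compounds added by pin tool, plates incubated ≥48 hr at 37 °C, then CellTiter-Glo added for 30 min at room temperature before luminescence reading. Line: DT40 Tdp1-/- complemented with hTDP1; camptothecin omitted.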
D3 antag: blocks the human D3 dopamine receptor; P35462; AID 652054; 360,000 compounds, 2.5% hits; D3R cells, DiscoveRx beta-arrestin luminescence, antagonist mode; hits give low values; max response, negative = inhibition, %; in the data active means max response below about -50%; inconclusive means no clear call, values can overlap the other calls
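Cells plated overnight at 1500 cells/well, then exposed to library compounds with dopamine controls for 90 minutes at 37 degrees C. DiscoveRx reagent added for 30–60 minutes at room temperature; luminescence read, quantitative HTS format.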
DT40 TDP1 CPT: DT40-hTDP1 cell growth loss with CPT; chicken DT40 Tdp1-/-;hTDP1 cells + 20 nM CPT, ATP luminescence, 48 h; Potency, µM (series often up to 46.2 µM), hits mostly inhibitors; 420,000 compounds, 12% hits; AID 686979; further: nearly all actives have a fitted effect of over 55% in size
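Chicken DT40 Tdp1-/- cells stably complemented with human TDP1 were seeded at 400 cells/well in medium containing 20 nM camptothecin, exposed to pin-transferred compounds, and grown at 37 °C for at least 48 hr. Viability was read as ATP luminescence.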
DRD3 agonist: agonists of human D3 dopamine receptor; 410,000 compounds, 0.58% hits; D3R DiscoveRx beta-arrestin cells, luminescence, 90 min; max activation, %; in the data active means max activation above about 30%
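Agonist-mode cell screen: cells plated at 1500/well and incubated overnight at 37 °C, then exposed to library compounds for 90 min at 37 °C. Detection reagent was added for 30–60 min at room temperature, and luminescence was read.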
ClpP mod: qHTS Assay for Activators of ClpP. ATP-dependent Clp protease proteolytic subunit (Bacillus subtilis (strain 168)), P80244. purified B. subtilis ClpP, FRET peptide cleavage, 20 min. AID 651965, 2013. Potency, µM (series often up to 57.5 µM). 340,000 compounds, 1.9% hits; active means well fitted falling curve with a large enough effect; inconclusive means small, poorly fitted or top-dose-only effect; inactive means no such curve, though single readings can be large or run the other way; further: the source files actives as falling curves though it sought activators and does not explain the sign; nearly all actives have a fitted effect of over 65% in size
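ClpP 10 microg/mL final, pH 8 Tris/KCl buffer with BSA, glycerol, Tween-20; compound pinned in; FRET-FV substrate; RT 20 min; Ex320/Em430; ΔFRET vs ADEP 5.8 microM, DMSO, no enzyme.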
IL-1B inflam inh: inflammasome signaling inhibition, IL-1 beta readout; THP-1 LPS/ATP IL-1B secretion, AlphaLISA, 16 h; hits give low values; activity change, % at 57.5 µM; 360,000 compounds, 4.7% hits; in the data active means activity change below about -50%; inconclusive means mostly about -30% to -49%
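Secreted IL-1B measured by AlphaLISA bead assay after 16 h compound exposure of THP-1 cells; compounds (final up to 57.5 uM) added 1 h before LPS (250 ng/mL) and ATP (1.25 mM) stimulation; lower signal means less secretion.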
Hits are given with their value; [ ] = dose if it differs, or a comment. Most compounds without a hit are left out; they make up all but 21% or so of the library. Unless noted, the call rests on the fitted dose curve; in most records, active means well fitted inhibition curve with a large enough effect; inconclusive means small, poorly fitted or top-dose-only effect; inactive means flat fitted curve, though single readings scatter.

Screening CSc1ccccc1OCc1cc(C(=O)NCc2csc(C(C)C)n2)no1 returned DT40 TDP1 no CPT inactive, D3 antag inactive, DT40 TDP1 CPT inconclusive, DRD3 agonist inactive, ClpP mod inactive and IL-1B inflam inh inactive.
CCOc1ccc(NC(c2ccccc2)P(=O)(OC)OC)cc1 (configuration not stated) was read as DT40 TDP1 no CPT inactive, D3 antag inactive, DT40 TDP1 CPT inconclusive, DRD3 agonist inactive, ClpP mod inactive and IL-1B inflam inh inactive.
For COc1cc(Br)cc(/C=C/c2ccc3cccc(O)c3n2)c1OC the results were DT40 TDP1 no CPT inconclusive, D3 antag inactive, DT40 TDP1 CPT inconclusive, DRD3 agonist inactive, ClpP mod inactive and IL-1B inflam inh inactive.
Screening Cc1ccc(S(=O)(=O)N2CCCCC2)cc1NC(=O)c1c(-c2ccccc2)noc1C returned DT40 TDP1 no CPT inactive, D3 antag inactive, DT40 TDP1 CPT inactive, DRD3 agonist inactive, ClpP mod inactive and IL-1B inflam inh inactive.
COc1ccc(NS(=O)(=O)c2ccc3oc(SC(C)C(N)=O)nc3c2)cc1 (configuration not stated) was read as DT40 TDP1 no CPT 11.6µM, D3 antag inactive, DT40 TDP1 CPT 16.4µM, DRD3 agonist inactive, ClpP mod 31.6µM and IL-1B inflam inh inactive.
For CCc1nc2ccccc2n1Cc1ccccc1F the results were DT40 TDP1 no CPT inconclusive, D3 antag inactive, DT40 TDP1 CPT inconclusive, DRD3 agonist inactive and IL-1B inflam inh inactive.
COc1ccc(C/C(C)=N/NC(=O)C2COc3ccccc3O2)cc1 (configuration not stated) was read as DT40 TDP1 no CPT inactive, D3 antag inactive, DT40 TDP1 CPT inactive, DRD3 agonist inactive, ClpP mod inactive and IL-1B inflam inh inactive.
O=C1c2cccc3cccc(c23)C(=O)N1c1ccc(O)cc1 was read as DT40 TDP1 no CPT inactive, D3 antag inactive, DT40 TDP1 CPT inactive, DRD3 agonist inactive, ClpP mod inactive and IL-1B inflam inh inactive.
`COc1ccc(/C=C/c2ccc3cccc(O)c3n2)cc1Br` gave DT40 TDP1 no CPT 5.17µM, D3 antag inconclusive, DT40 TDP1 CPT 5.8µM, DRD3 agonist inactive, ClpP mod inactive and IL-1B inflam inh inactive.
`COC(=O)CSC1=C(C#N)C(c2cccc(F)c2)CC(=O)N1` (configuration not stated) gave DT40 TDP1 no CPT 23µM, D3 antag inactive, DT40 TDP1 CPT inconclusive, DRD3 agonist inactive, ClpP mod inactive and IL-1B inflam inh inactive.
Cc1ccc(/C=N/NC(=O)c2ccccc2OCc2ccc(F)cc2)o1 was read as DT40 TDP1 no CPT 2.91µM, D3 antag inactive, DT40 TDP1 CPT 5.8µM, DRD3 agonist inactive, ClpP mod inactive and IL-1B inflam inh inactive.
CCN(CCCNC(=O)c1cc2cc3ccc(OC)cc3nc2s1)c1cccc(C)c1 was read as DT40 TDP1 no CPT inconclusive, DT40 TDP1 CPT inconclusive, DRD3 agonist inactive and ClpP mod inactive.
`Cc1c(C(=O)Nc2ccc(S(=O)(=O)N(C)C3CCN(C)CC3)cc2)oc2c(Cl)cccc12` gave DT40 TDP1 no CPT inconclusive, D3 antag -66.2, DT40 TDP1 CPT inconclusive, DRD3 agonist inactive, ClpP mod inactive and IL-1B inflam inh -96.1.
For CC(C)c1ccccc1-n1c(SCC(=O)c2ccc3c(c2)NC(=O)CO3)nc2ccccc2c1=O the results were DT40 TDP1 no CPT 23µM, D3 antag inactive, DT40 TDP1 CPT 18µM, DRD3 agonist inactive and IL-1B inflam inh inactive.
Screening COc1ccccc1-c1noc(-c2ccc(NCc3cccnc3)c([N+](=O)[O-])c2)n1 returned DT40 TDP1 no CPT inconclusive, DT40 TDP1 CPT inconclusive, DRD3 agonist inactive and ClpP mod inactive.
Screening COc1cccc(CNC(=O)c2oc3ccc4c(c3c2C)C(=O)CC(C)(C)O4)c1OC returned DT40 TDP1 no CPT 16µM, DT40 TDP1 CPT inconclusive, DRD3 agonist inactive and ClpP mod inactive.
O=C1NC[C@H](CCCCN2CCN(CC3CCCCC3)C(=O)C2=O)N(CCC2CCCCC2)C1=O was read as DT40 TDP1 no CPT inactive, D3 antag inactive, DT40 TDP1 CPT inactive, DRD3 agonist inactive, ClpP mod inactive and IL-1B inflam inh inactive.
For CCc1ccc2oc(C(=O)N3CCN(c4ccccc4OC)CC3)cc(=O)c2c1 the results were DT40 TDP1 no CPT 9.2µM, D3 antag inactive, DT40 TDP1 CPT 5.2µM, DRD3 agonist inactive, ClpP mod inactive and IL-1B inflam inh inactive.
C(=C\c1nccc2c1[nH]c1ccccc12)/c1ccccc1 was read as DT40 TDP1 no CPT 15µM, D3 antag inactive, DT40 TDP1 CPT inconclusive, DRD3 agonist inactive, ClpP mod inactive and IL-1B inflam inh inactive.
Screening CC(=NO)c1ccc2c(c1)C(=NO)c1ccccc1-2 returned DT40 TDP1 no CPT 21µM, D3 antag inactive, DT40 TDP1 CPT 16µM, DRD3 agonist inactive, ClpP mod inactive and IL-1B inflam inh inactive.
CCC(C)[C@H]1CNCCN1CC1(c2ccccc2)CC1 (some centres not stated) was read as DT40 TDP1 no CPT 18µM, D3 antag inactive, DT40 TDP1 CPT 21µM, DRD3 agonist inactive, ClpP mod inactive and IL-1B inflam inh inactive.
`CCN(CC(=O)NCc1cccs1)C(=O)c1cccc(S(=O)(=O)NC)c1` gave DT40 TDP1 no CPT inconclusive, D3 antag inactive, DT40 TDP1 CPT inconclusive, DRD3 agonist inactive, ClpP mod inactive and IL-1B inflam inh inactive.
Nc1nc(-c2ccccc2)nn1S(=O)(=O)c1ccccc1 was read as DT40 TDP1 no CPT inactive, D3 antag inactive, DT40 TDP1 CPT inactive, DRD3 agonist inactive, ClpP mod inactive and IL-1B inflam inh inactive.
`OCc1nc2ccccc2n1CCCOc1ccc(Br)cc1` gave DT40 TDP1 no CPT 18µM, D3 antag inconclusive, DT40 TDP1 CPT 16µM, DRD3 agonist inactive, ClpP mod inactive and IL-1B inflam inh inactive.
Screening COc1cc(OC)cc(C(=O)Nc2ccc(-c3nc4ccccc4s3)cc2C)c1 returned DRD3 agonist inactive and ClpP mod inactive.
`O[C@H](CCCN1CCN(c2ncc(F)cn2)CC1)c1ccc(F)cc1` gave DT40 TDP1 no CPT inactive and DT40 TDP1 CPT inactive.
Screening O=C(Nc1nc(-c2ccccc2)cs1)c1cccnc1 returned DT40 TDP1 no CPT inconclusive, D3 antag inactive, DT40 TDP1 CPT inconclusive, DRD3 agonist inactive, ClpP mod inactive and IL-1B inflam inh inactive.
For O=[N+]([O-])c1ccc(S(=O)(=O)N2CCC3(CC2)OCCN3S(=O)(=O)c2cccs2)cc1 the results were DT40 TDP1 no CPT inconclusive, D3 antag inactive, DT40 TDP1 CPT inconclusive, DRD3 agonist inactive, ClpP mod inactive and IL-1B inflam inh inactive.

From PubChem BioAssay
